Reference: PubChem BioAssay AID1159580 (chemical genetic matrix, 2015)
Out of some 5,500 compounds screened, about 2,000 (36%) were called active. Inconclusive results (about 18%) are left out. No stated cut-off is given here; in the data, active means normalized growth mostly below about 0.91 (no sharp cut-off); inconclusive means no clear call, values can overlap the other calls; inactive means mostly above about 0.92. Some of the results follow.

Test: chemical genetic growth profiling, strain panel (AID 1159580);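 further: tested at 20 µM; growth read once vehicle control cultures reached saturation at 30 °C; 1 = growth at the plate median or of vehicle wells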
Details: S. cerevisiae deletion strains, growth OD
[1] = locus YAR019C, strain CDC15, stronger effect = lower value
[2] = locus YBL105C, strain PKC1, stronger effect = lower value
[3] = locus YBR135W, strain CKS1, stronger effect = lower value
[4] = locus YBR136W, strain MEC1, stronger effect = lower value
[5] = locus YBR160W, strain CDC28, stronger effect = lower value
[6] = locus YDL017W, strain CDC7, stronger effect = lower value
[7] = locus YDL028C, strain MPS1, stronger effect = lower value
[8] = locus YDL101C, strain DUN1, stronger effect = lower value
[9] = locus YDL108W, strain KIN28, stronger effect = lower value
[10] = locus YDL132W, strain cdc53, stronger effect = lower value
[11] = locus YDL214C, strain PRR2, stronger effect = lower value
[12] = locus YDR052C, strain DBF4, stronger effect = lower value
[13] = locus YDR054C, strain cdc34, stronger effect = lower value
[14] = locus YDR226W, strain ADK1, stronger effect = lower value
[15] = locus YDR477W, strain SNF1, stronger effect = lower value
[16] = locus YER123W, strain YCK3, stronger effect = lower value
[17] = locus YER133W, strain GLC7, stronger effect = lower value
[18] = locus YFL009W, strain cdc4, stronger effect = lower value
[19] = locus YFL029C, strain CAK1, stronger effect = lower value
[20] = locus YFR003C, strain YPI1, stronger effect = lower value
[21] = locus YFR019W, strain FAB1, stronger effect = lower value
[22] = locus YFR028C, strain CDC14, stronger effect = lower value
[23] = locus YGR040W, strain KSS1, stronger effect = lower value
[24] = locus YGR052W, strain FMP48, stronger effect = lower value
[25] = locus YGR092W, strain DBF2, stronger effect = lower value
[26] = locus YHR030C, strain SLT2, stronger effect = lower value
[27] = locus YHR079C, strain IRE1, stronger effect = lower value
[28] = locus YHR082C, strain KSP1, stronger effect = lower value
[29] = locus YHR205W, strain SCH9, stronger effect = lower value
[30] = locus YIL147C, strain SLN1, stronger effect = lower value
[31] = locus YJL095W, strain BCK1, stronger effect = lower value
[32] = locus YJL128C, strain PBS2, stronger effect = lower value
[33] = locus YJL157C, strain FAR1, stronger effect = lower value
[34] = locus YJR016C, strain ILV3, stronger effect = lower value
[35] = locus YJR066W, strain TOR1 (second series), stronger effect = lower value
[36] = locus YJR066W, strain TOR1, stronger effect = lower value
[37] = locus YKL048C, strain ELM1, stronger effect = lower value
[38] = locus YKL067W, strain YNK1, stronger effect = lower value
[39] = locus YKL101W, strain HSL1, stronger effect = lower value
[40] = locus YKL193C, strain SDS22, stronger effect = lower value
[41] = locus YKL203C, strain TOR2, stronger effect = lower value
[42] = locus YLR113W, strain HOG1, stronger effect = lower value
[43] = locus YLR133W, strain CKI1, stronger effect = lower value
[44] = locus YLR403W, strain SFP1, stronger effect = lower value
[45] = locus YML070W, strain DAK1, stronger effect = lower value
[46] = locus YMR001C, strain CDC5, stronger effect = lower value
[47] = locus YMR205C, strain PFK2 (second series), stronger effect = lower value
[48] = locus YMR277W, strain FCP1, stronger effect = lower value
[49] = locus YNL006W, strain LST8, stronger effect = lower value
[50] = locus YNL020C, strain ARK1, stronger effect = lower value
[51] = locus YNL161W, strain CBK1, stronger effect = lower value
[52] = locus YNL183C, strain NPR1, stronger effect = lower value
[53] = locus YNL207W, strain RIO2, stronger effect = lower value
[54] = locus YNL222W, strain SSU72, stronger effect = lower value
[55] = locus YNL307C, strain MCK1 (second series), stronger effect = lower value
[56] = locus YOL078W, strain AVO1, stronger effect = lower value
[57] = locus YOL136C, strain PFK27, stronger effect = lower value
[58] = locus YOR061W, strain CKA2, stronger effect = lower value
[59] = locus YOR119C, strain RIO1, stronger effect = lower value
[60] = locus YOR231W, strain MKK1, stronger effect = lower value
[61] = locus YOR329C, strain SCD5, stronger effect = lower value
[62] = locus YPL031C, strain PHO85, stronger effect = lower value
[63] = locus YPL153C, strain RAD53, stronger effect = lower value
[64] = locus YPL204W, strain HRR25, stronger effect = lower value
[65] = locus YPL209C, strain IPL1, stronger effect = lower value
[66] = locus YPL256C, strain CLN2, stronger effect = lower value
[67] = locus YPR025C, strain CCL1, stronger effect = lower value
[68] = locus YPR106W, strain ISR1, stronger effect = lower value
[69] = locus YPR111W, strain DBF20, stronger effect = lower value
[70] = strain NNK1, stronger effect = lower value
[71] = strain TSCII, stronger effect = lower value

Measured: normalized growth

O=C(c1ccc2ccccc2c1)N1CCN(c2ccnc3cc(Cl)ccc23)CC1
inactive: [1] 1 | [2] 1 | [3] 0.997 | [4] 0.997 | [5] 0.995 | [6] 0.998 | [7] 0.991 | [8] 0.994 | [9] 0.99 | [10] 0.987 | [11] 0.957 | [12] 0.988 | [13] 0.981 | [14] 1 | [15] 0.958 | [16] 0.947 | [17] 0.965 | [18] 0.993 | [19] 1 | [20] 1 | [21] 0.941 | [22] 0.997 | [23] 0.959 | [24] 1.08 | [25] 0.977 | [27] 0.968 | [28] 1.01 | [29] 0.904 | [30] 0.996 | [31] 0.94 | [32] 0.98 | [33] 0.974 | [34] 0.998 | [35] 0.947 | [36] 0.96 | [37] 0.974 | [38] 0.962 | [39] 0.958 | [40] 0.992 | [41] 0.991 | [42] 0.955 | [43] 0.95 | [44] 0.951 | [45] 0.959 | [46] 0.992 | [47] 0.973 | [48] 0.995 | [49] 0.995 | [50] 0.945 | [51] 0.997 | [52] 0.953 | [53] 0.994 | [54] 0.995 | [55] 0.921 | [56] 0.997 | [57] 0.952 | [58] 0.973 | [59] 1.03 | [60] 0.955 | [61] 0.995 | [62] 0.953 | [63] 0.962 | [64] 0.939 | [65] 0.998 | [66] 0.929 | [67] 0.988 | [68] 0.999 | [69] 0.984 | [70] 0.987 | [71] 0.998
active: [26] 0.821

O=C(Nc1ccc(C(F)(F)F)cc1)N1CCN(c2ccnc3cc(Cl)ccc23)CC1
inactive: [1] 0.984 | [2] 0.977 | [3] 0.987 | [4] 0.973 | [5] 0.973 | [6] 0.994 | [7] 0.981 | [8] 0.982 | [9] 0.983 | [10] 0.995 | [11] 1.01 | [12] 0.983 | [13] 0.975 | [14] 0.983 | [15] 0.997 | [16] 1.02 | [17] 1.01 | [18] 0.985 | [19] 0.965 | [20] 0.988 | [21] 0.999 | [22] 0.984 | [23] 1 | [24] 1.08 | [25] 0.975 | [26] 1.08 | [27] 1.04 | [28] 1.1 | [29] 0.995 | [30] 0.981 | [31] 1.1 | [32] 0.993 | [33] 1 | [34] 0.993 | [35] 1.02 | [36] 1.11 | [37] 0.996 | [38] 0.992 | [39] 1.01 | [40] 0.988 | [41] 1.06 | [42] 1.01 | [43] 0.994 | [44] 1.02 | [45] 1.01 | [46] 0.98 | [47] 1.01 | [48] 0.99 | [49] 0.991 | [50] 1 | [51] 0.978 | [52] 1.04 | [53] 0.99 | [54] 0.982 | [55] 0.979 | [56] 0.991 | [57] 1.01 | [58] 1.01 | [59] 1.06 | [60] 1.02 | [61] 0.991 | [62] 1.01 | [63] 1.01 | [64] 0.997 | [65] 0.984 | [66] 1 | [67] 0.983 | [68] 0.986 | [69] 0.979 | [70] 0.979 | [71] 0.977

CC1CCN(C(=O)CC#N)CC1
inactive: locus YAL013W, strain DEP1, stronger effect = lower value 1 | locus YBR229C, strain ROT2, stronger effect = lower value 1 | [8] 1.02 | locus YDL134C, strain PPH21, stronger effect = lower value 0.986 | locus YDR150W, strain NUM1, stronger effect = lower value 1.02 | locus YEL061C, strain CIN8, stronger effect = lower value 1.03 | locus YGR078C, strain PAC10, stronger effect = lower value 1 | [26] 1.06 | locus YHR087W, strain rtc3, stronger effect = lower value 1.02 | locus YJL187C, strain SWE1, stronger effect = lower value 0.981 | locus YJR043C, strain POL32, stronger effect = lower value 0.999 | locus YJR075W, strain HOC1, stronger effect = lower value 1.01 | locus YLR039C, strain RIC1, stronger effect = lower value 1.08 | locus YLR058C, strain SHM2 (second series), stronger effect = lower value 0.995 | locus YLR085C, strain ARP6, stronger effect = lower value 1.01 | locus YLR262C, strain YPT6, stronger effect = lower value 1.1 | locus YML094W, strain GIM5, stronger effect = lower value 0.991 | locus YMR219W, strain ESC1, stronger effect = lower value 1 | locus YMR263W, strain SAP30, stronger effect = lower value 0.985 | locus YNL153C, strain GIM3, stronger effect = lower value 1.01 | locus YNL298W, strain CLA4 (second series), stronger effect = lower value 0.957 | locus YNL322C, strain KRE1, stronger effect = lower value 0.992 | locus YNR030W, strain Alg12, stronger effect = lower value 0.981 | locus YOL006C, strain TOP1, stronger effect = lower value 1.01 | locus YPL055C, strain LGE1, stronger effect = lower value 0.979 | locus YPL241C, strain CIN2, stronger effect = lower value 0.996 | locus YPR135W, strain CTF4, stronger effect = lower value 1.02
